One compound from ChEMBL document CHEMBL2218924, “A broad activity screen in support of a chemogenomic map for kinase signalling research and drug discovery” (Biochem J, 2013) can be followed below.

Molecules are shown by their SMILES.

In assay [1] the target is Tyrosine-protein kinase SYK (Homo sapiens) (UniProt P43405). Conditions: at 10 µM.
The target in assay [2] is T1, Mitogen-activated protein kinase kinase kinase 7 (Homo sapiens) (UniProt O43318).
T1 sequence (whole entry): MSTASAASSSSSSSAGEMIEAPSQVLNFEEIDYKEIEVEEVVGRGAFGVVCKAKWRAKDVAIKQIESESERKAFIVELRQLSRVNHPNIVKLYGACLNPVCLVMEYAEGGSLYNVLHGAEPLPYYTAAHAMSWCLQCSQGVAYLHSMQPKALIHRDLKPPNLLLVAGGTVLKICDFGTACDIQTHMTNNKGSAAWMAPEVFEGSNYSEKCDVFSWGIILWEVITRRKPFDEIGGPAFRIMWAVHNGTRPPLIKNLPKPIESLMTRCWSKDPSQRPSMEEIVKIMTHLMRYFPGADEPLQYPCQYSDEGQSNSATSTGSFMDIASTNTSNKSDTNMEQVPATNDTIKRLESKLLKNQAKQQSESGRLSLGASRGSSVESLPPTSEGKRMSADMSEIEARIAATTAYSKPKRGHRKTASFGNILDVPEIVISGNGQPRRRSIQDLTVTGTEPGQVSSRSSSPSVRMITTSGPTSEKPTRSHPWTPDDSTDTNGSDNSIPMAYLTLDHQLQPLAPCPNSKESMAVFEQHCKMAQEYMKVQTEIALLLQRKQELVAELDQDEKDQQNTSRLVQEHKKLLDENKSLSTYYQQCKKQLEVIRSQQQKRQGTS
The note with it: at 1 µM.

Assay [3] deals with T1, Mitogen-activated protein kinase kinase kinase 7 (Homo sapiens). The note with it: at 10 µM.
Assay [4] has as its target T2, Serine/threonine-protein kinase TAO1 (Homo sapiens) (UniProt Q7L7X3).
T2 sequence (whole entry): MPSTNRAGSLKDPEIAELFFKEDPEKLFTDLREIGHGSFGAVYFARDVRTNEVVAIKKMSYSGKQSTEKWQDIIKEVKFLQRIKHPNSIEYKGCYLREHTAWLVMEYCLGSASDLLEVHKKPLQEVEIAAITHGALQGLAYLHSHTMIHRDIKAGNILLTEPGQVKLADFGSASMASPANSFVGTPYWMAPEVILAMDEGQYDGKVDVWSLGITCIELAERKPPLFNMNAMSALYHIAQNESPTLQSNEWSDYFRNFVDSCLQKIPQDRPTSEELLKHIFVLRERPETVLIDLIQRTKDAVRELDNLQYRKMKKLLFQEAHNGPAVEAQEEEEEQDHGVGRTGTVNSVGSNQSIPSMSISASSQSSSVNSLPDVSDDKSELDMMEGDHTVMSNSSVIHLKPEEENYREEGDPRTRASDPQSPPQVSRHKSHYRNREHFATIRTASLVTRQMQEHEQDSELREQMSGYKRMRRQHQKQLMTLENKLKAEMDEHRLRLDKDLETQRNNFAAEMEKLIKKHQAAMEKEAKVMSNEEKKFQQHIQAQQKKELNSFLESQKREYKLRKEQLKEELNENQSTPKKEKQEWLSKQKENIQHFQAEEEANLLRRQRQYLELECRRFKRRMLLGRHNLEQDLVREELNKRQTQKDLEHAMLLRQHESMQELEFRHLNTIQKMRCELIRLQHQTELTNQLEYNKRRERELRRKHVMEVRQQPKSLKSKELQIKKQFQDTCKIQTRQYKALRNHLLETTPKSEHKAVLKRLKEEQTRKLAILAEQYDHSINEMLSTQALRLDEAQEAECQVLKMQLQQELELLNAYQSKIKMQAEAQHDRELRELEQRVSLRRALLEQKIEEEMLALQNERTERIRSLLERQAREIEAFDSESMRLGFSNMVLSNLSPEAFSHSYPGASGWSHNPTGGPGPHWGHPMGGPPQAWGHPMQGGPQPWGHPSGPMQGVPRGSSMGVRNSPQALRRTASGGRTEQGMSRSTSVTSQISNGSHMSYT
Conditions: at 10 µM.

The target in assay [5] is T3, Serine/threonine-protein kinase TAO2 (Homo sapiens) (UniProt Q9UL54).
T3 sequence (whole entry): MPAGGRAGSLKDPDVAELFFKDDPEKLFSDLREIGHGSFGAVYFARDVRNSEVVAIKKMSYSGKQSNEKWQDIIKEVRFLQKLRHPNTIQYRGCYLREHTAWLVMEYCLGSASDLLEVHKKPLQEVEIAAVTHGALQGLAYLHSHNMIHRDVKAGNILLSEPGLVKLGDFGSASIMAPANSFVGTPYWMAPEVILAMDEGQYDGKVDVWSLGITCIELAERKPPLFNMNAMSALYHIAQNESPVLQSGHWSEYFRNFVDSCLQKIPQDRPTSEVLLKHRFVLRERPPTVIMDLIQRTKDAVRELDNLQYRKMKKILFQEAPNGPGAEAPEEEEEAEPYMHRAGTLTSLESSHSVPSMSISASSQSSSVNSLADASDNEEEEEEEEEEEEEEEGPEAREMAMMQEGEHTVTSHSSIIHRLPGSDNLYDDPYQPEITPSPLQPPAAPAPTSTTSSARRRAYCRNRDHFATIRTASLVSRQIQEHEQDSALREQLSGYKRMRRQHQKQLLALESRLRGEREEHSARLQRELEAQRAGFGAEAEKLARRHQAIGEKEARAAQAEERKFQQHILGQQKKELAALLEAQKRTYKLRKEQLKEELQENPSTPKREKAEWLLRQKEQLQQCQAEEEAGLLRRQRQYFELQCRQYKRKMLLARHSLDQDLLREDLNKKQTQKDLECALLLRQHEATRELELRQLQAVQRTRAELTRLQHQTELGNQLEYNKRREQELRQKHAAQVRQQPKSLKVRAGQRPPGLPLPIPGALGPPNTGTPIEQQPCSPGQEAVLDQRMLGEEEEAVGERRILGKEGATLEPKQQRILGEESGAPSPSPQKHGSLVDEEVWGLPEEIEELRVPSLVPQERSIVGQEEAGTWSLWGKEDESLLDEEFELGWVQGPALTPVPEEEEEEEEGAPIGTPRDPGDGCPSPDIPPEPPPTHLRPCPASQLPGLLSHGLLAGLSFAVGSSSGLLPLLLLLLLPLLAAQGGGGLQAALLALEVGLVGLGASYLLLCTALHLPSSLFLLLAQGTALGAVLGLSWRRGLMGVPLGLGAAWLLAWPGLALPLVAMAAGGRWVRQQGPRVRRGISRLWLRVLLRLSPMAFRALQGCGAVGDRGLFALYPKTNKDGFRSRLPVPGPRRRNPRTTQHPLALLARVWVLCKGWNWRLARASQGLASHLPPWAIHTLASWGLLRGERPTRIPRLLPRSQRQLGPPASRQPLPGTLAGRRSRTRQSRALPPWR
The note with it: at 1 µM.

Assay [6] addresses T3, Serine/threonine-protein kinase TAO2 (Homo sapiens). Conditions: at 10 µM.
In assay [7] the target is T4, Serine/threonine-protein kinase TAO3 (Homo sapiens) (UniProt Q9H2K8).
T4 sequence (whole entry): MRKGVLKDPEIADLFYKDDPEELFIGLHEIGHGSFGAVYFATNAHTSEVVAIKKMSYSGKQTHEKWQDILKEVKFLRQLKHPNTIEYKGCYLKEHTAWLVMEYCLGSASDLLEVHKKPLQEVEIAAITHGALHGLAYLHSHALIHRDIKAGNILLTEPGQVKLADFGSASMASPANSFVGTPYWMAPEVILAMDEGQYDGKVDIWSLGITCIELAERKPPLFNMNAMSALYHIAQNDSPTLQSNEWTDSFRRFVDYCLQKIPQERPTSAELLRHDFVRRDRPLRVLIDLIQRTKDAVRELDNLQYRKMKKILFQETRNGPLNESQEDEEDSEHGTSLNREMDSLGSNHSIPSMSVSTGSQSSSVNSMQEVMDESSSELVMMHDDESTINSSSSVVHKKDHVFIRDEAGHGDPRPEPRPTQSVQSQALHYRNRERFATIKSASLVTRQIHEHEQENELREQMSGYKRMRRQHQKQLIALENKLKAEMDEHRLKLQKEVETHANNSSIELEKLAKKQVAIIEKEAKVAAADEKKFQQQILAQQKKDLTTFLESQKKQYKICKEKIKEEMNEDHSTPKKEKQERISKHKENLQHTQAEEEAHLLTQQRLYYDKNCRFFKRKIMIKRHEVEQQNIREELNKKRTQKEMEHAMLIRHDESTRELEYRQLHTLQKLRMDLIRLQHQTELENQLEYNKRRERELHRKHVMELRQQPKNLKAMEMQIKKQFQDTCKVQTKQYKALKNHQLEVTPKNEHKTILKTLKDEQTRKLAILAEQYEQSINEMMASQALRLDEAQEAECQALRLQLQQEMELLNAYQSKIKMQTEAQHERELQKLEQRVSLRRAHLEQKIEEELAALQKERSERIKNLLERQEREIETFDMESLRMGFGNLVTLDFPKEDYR
Conditions: at 1 µM.

The target in assay [8] is T4, Serine/threonine-protein kinase TAO3 (Homo sapiens). Conditions: at 10 µM.

On to `CN(C)CCCn1cc(C2=C(c3c[nH]c4ccccc34)C(=O)NC2=O)c2ccccc21`, for which the residual activity in assay [1] amounted to 57%; in assay [2], 103%; in assay [3], 64%; in assay [4], 53%; in assay [5], 101%; in assay [6], 49%. Also, the figures for the residual activity in assay [7] and in assay [8] were 88% and 27%, respectively.
